Bioassay records from PubChem.
Dicer processing: inhibitors of Dicer pre-microRNA processing, primary screen, biochemical, cat-ELCCA, chemiluminescence; z-score at 25 µM; Endoribonuclease Dicer (Homo sapiens), Q9UPY3; cat-ELCCA pre-miR-21 Dicer processing; stronger effect = higher value; 6% of 47,000 active; in the data active = z-score above about 3, passing the limit was not always enough;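 also: plate controls were vehicle for no effect and no enzyme for full effect; higher signal means more uncleaved substrate so more Dicer inhibition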
Active calls of the source: *. Only a selection was taken, and hits are over-represented in it overall.

SMILES | Dicer processing
Cc1ccc(C(=O)c2cc(Cl)cc(Cl)c2)c(C)c1 | -3.2
C=CCN1C(=O)C(O)(CC(=O)c2cccc(Br)c2)c2ccccc21 (stereo not given) | -0.24
C=CCc1c(C)nc(SCC(=O)c2cccs2)[nH]c1=O | -0.19
CN(C)CCN1C(=O)C(O)=C(C(=O)c2cc3ccccc3o2)C1c1cccc(Oc2ccccc2)c1 (stereo not given) | 0.92
Brc1ccc(-c2cnc(/C=C/C=C/N3CCOCC3)s2)cc1 | -0.69
CCCc1cc(OC(=O)c2cccnc2Oc2ccccc2)n(C)n1 | -3.5
COc1ccc(C2CC(=O)C3=C(C2)Nc2ccccc2NC3c2cc(F)ccc2F)cc1OC (stereo not given) | 2
COc1ccc(-c2noc(-c3cccs3)n2)cc1 | 3.9*
O=C(OCc1ccccc1)C1=NNC2(CC(=O)N(c3cccc(Br)c3)C2=O)C1 (stereo not given) | 0.72
Cc1ccc(C(=O)Cn2c(C)[n+](C)c3ccccc32)cc1 | -0.17
C=CCOc1ccc2oc(-c3ccc(OC)cc3)cc(=O)c2c1 | 1
N/C(=N\OC(=O)c1ccc(Cl)cc1)c1ccc(Oc2ccc(C(F)(F)F)cn2)cc1 | 1.8
CNC(=O)NC(=O)Cn1nc2n(c1=O)-c1ccccc1SC2 | 0.34
CCN(/C=C/c1nnnn1-c1ccc(Br)cc1)CC | -0.37
Oc1ccc(/C=N/NC(=S)NC2CC3CCC2C3)cc1 (stereo not given) | 24*
CC1=C(C(=O)OCCOC(C)C)C(c2ccc(O)cc2)C2=C(CC(C)(C)CC2=O)N1 (stereo not given) | 1.7
O=C(O)c1ccc(S(=O)(=O)Nc2ccc3oc(=O)sc3c2)cc1 | 1.1
Cc1ccc(NC(=O)c2ccc(C(F)(F)F)cc2)c(OC(=O)c2ccc(C(F)(F)F)cc2)c1 | -1.2
COc1ccccc1C1CC(=O)c2c(ccc3ccccc23)N1 (stereo not given) | 2.8
Cc1cc(O/C=C/C(=O)c2ccc(Br)cc2)ccc1Cl | 0.52
CCCC(=O)N(c1ccc2oc(=O)sc2c1)S(=O)(=O)c1ccc(OC)c(OC)c1 | 4.2*
CN1CCOC(c2ccccc2)c2ccccc2C1 (stereo not given) | 0.53
Cc1ccccc1-n1c(N)cc(=O)n(Cc2ccco2)c1=O | 1.4
CCOc1ccc(/C(O)=C2\C(=O)C(=O)N(c3nccs3)C2c2cccc(Cl)c2)cc1 (stereo not given) | 1.8
CCCOC(=O)C1=C(C)NC2=C(C(=O)CC(c3ccccc3)C2)C1c1ccc(C)cc1 (stereo not given) | 1.1
SMILES | Dicer processing
CCOc1ccc(S(=O)(=O)Nc2cccnc2)cc1C | 0.51
COC(=O)c1cn(C(=O)c2ccco2)c2ccccc12 | -0.78
CCSCCOC(=O)C1=C(C)NC2=C(C(=O)CCC2)C1c1cccc(Oc2ccccc2)c1 (stereo not given) | 6*
COc1cc(/C=C/c2nc(-c3ccccc3O)n(-c3ccccc3)n2)ccc1O | 6*
Clc1ccc(CSc2nnc3c(n2)OC=Nc2ccccc2-3)cc1 | 2.2
Cc1nn(C(=O)c2ccc(Cl)cc2)c(C)c1Cc1c(F)cccc1Cl | 41
Cc1nnsc1C(=O)Nc1cc(-c2ccccc2)nn1C | -1.2
Cc1nn(C)c(C)c1NC(=O)CCSc1nc(-c2ccco2)cc(C(F)(F)F)n1 | 3*
CSc1sc(/C(C)=N\O)c2c1/C(=N\O)CC(C)(C)C2 | 5.6*
Cc1nn(Cc2nnc(SCC(=O)Nc3ccc(Cl)cc3Cl)o2)c(C)c1Br | -1.1
Cc1ccc(C2Nc3cc(C)c(C)cc3NC3=C2C(=O)CC(C)(C)C3)o1 (stereo not given) | 6.1
CCOC(=O)NC(=O)/C(C#N)=C/c1ccc(N(C)C)cc1 | 3.4*
CC(=O)n1ccc(-c2cccc([N+](=O)[O-])c2)n1 | -1.3
Cc1cc(N(CCO)CCO)n2ncnc2n1 | -0.5
O=C(O)CCCCC(=O)Nc1ccc(Br)cn1 | -1.4
CC(=O)N(c1ccccc1)C1CC(C)N(C(=O)c2cccs2)c2ccccc21 (stereo not given) | 0.83
COc1ccc(C2CC(=O)C3=C(C2)Nc2ccccc2NC3c2ccc(SC)cc2)cc1OC (stereo not given) | 5.2*
O=C(CCc1nc(-c2ccc(Cl)cc2)no1)NNC(=S)NCc1ccccc1 | -0.64
O=[N+]([O-])c1cccnc1Sc1cc(Cl)ccc1Cl | -0.4
CC1CCc2c(sc(NC(=O)Nc3ccc(Cl)cc3)c2C(N)=O)C1 (stereo not given) | 1.6
CCOC(=O)N1CCN(C(=O)c2ccc([N+](=O)[O-])o2)CC1 | 3.5*
O=C(c1ccncc1)N(c1ccc2oc(=O)sc2c1)S(=O)(=O)c1ccc(Br)cc1 | 2.1
